Records with an inconclusive call do not appear. Some compounds were tested as several samples or in several runs, with calls that do not always agree. Calls of active or inactive are those of the source. Rule for the calls, unless noted: active = hit-call score of the fitted dose curve at least 0.9, where 1 is the maximum; inactive = score below 0.9.

Experiment [1] can be described thus: ATG_TCF_b_cat_CIS: Attagene CIS-FACTORIAL HepG2 Assay for human T-Cell-Factor with beta-catenin (TCF/b-cat) (AID 2282965). Particulars: HepG2 TCF/beta-catenin cis-reporter transcription, actives raise or lower the signal. In a few lines:
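Using capillary electrophoresis as the read-out, labelled reporter cDNA fragments from transiently transfected HepG2 were sized and quantified. Exposure lasted 24 hours; activity in either direction was referenced to DMSO.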

Experiment [2] in a line: ATG_TAL_CIS: Attagene CIS-FACTORIAL HepG2 Assay for human TAL Basal Promoter (AID 2282966).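 Note: background control endpoint measuring basal TAL promoter reporter mRNA not a specific factor.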 Particulars: HepG2 Attagene cis-factorial TAL promoter reporter; actives raise or lower the signal. In a few lines: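 After 24 hours of chemical exposure, transfected HepG2 cells yielded RNA that was converted to 6-FAM-labelled, HpaI-digested reporter fragments for capillary electrophoresis. Values derive from bidirectional fitting against DMSO controls.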

A short description of experiment [3]: ATG_TGFb_CIS: Attagene CIS-FACTORIAL HepG2 Assay for human Transforming Growth Factor (TGF) (AID 2282967). Particulars: HepG2 Attagene CIS TGFb reporter, mRNA transcription; actives raise or lower the signal. In a few lines: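 HepG2 cells transiently transfected with cis-promoter-driven multiple reporter units measure endogenous TF activity; reporter mRNA quantified at 24 h by RT-PCR, FAM labeling, HpaI digestion and capillary electrophoresis. Bidirectional fit vs DMSO.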

Experiment [4] concerns the target Nuclear receptor subfamily 1 group I member 3 (Homo sapiens) (UniProt Q14994). Nature of the experiment: ATG_CAR_TRANS: Attagene TRANS-FACTORIAL HepG2 Assay for human Constitutive Androstane Receptor (CAR) (AID 2282969; active = hit-call score of the fitted dose curve at least 0.9, where 1 is the maximum;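 note: activators raise reporter mRNA above DMSO so AC50 marks induction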). The settings on record: HepG2 Attagene TRANS-FACTORIAL CAR reporter. The method in brief:
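Steps: transient transfection of HepG2 with multiple GAL4-UAS reporter units; 24 h compound incubation; RNA isolation, RT-PCR, 6-FAM primer extension, HpaI digest; capillary electrophoresis. Gain-of-signal relative to DMSO negative control.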

Experiment [5] addresses Estrogen receptor (Homo sapiens) (UniProt P03372). Nature of the experiment: ATG_ERa_TRANS: Attagene TRANS-FACTORIAL HepG2 Assay for human Estrogen Receptor alpha (ERa) (AID 2282970; active = hit-call score of the fitted dose curve at least 0.9, where 1 is the maximum). The settings on record: HepG2 Attagene TRANS ERa GAL4 reporter, mRNA. The method in brief:
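Liver-derived HepG2 cells expressing chimeric nuclear receptor-Gal4 proteins from transient transfection were exposed for 24 hours. Gain of reporter mRNA signal versus DMSO, read by capillary electrophoresis of FAM-labelled PCR products, was recorded.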

Experiment [6] deals with X-box-binding protein 1 (Homo sapiens) (UniProt P17861). Nature of the experiment: ATG_Xbp1_CIS: Attagene CIS-FACTORIAL HepG2 Assay for human X-box Binding Protein 1 (XBP1) (AID 2282972). The settings on record: HepG2 XBP1 cis-element reporter, Attagene multiplex; actives raise or lower the signal. The method in brief:
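Changes in reporter transcript abundance, read by RT-PCR and capillary electrophoresis, reflect endogenous transcription factor activity. Transfected HepG2 cells received compound for 24 hours; DMSO defined baseline for bidirectional analysis.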

Experiment [7] is described as follows: ATG_M_19_TRANS: Attagene TRANS-FACTORIAL HepG2 Assay for M19 Transcription Factor (Internal Marker) (AID 2282974; active = hit-call score of the fitted dose curve at least 0.9, where 1 is the maximum). The settings on record: HepG2 Attagene TRANS-FACTORIAL M19 internal marker reporter. In a few lines: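 After transfection of HepG2 with GAL4-UAS-driven reporter constructs, cells are dosed for 24 h. Total RNA is reverse-transcribed, reporter sequences PCR-amplified and labelled, then HpaI-digested and sized by capillary electrophoresis.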

Experiment [8] concerns the target Steroid hormone receptor ERR1 (Homo sapiens) (UniProt P11474). Nature of the experiment: ATG_ERRa_TRANS: Attagene TRANS-FACTORIAL HepG2 Assay for human Estrogen-Related Receptor alpha (ERRa) (AID 2282971; active = hit-call score of the fitted dose curve at least 0.9, where 1 is the maximum). The settings on record: HepG2 Attagene TRANS reporter, ERRa transactivation. The method in brief: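 Reporter transcript induction was quantified by RT-PCR and capillary electrophoresis of FAM-labelled, HpaI-cut products after 24 h treatment of HepG2 cells carrying transiently transfected GAL4-UAS reporter units and an exogenous ERRa-Gal4 fusion; activity scored as increase over DMSO.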

In experiment [9] the target is Androgen receptor (Homo sapiens) (UniProt P10275). Nature of the experiment: ATG_AR_TRANS: Attagene TRANS-FACTORIAL HepG2 Assay for human Androgen Receptor (AR) (AID 2282973; active = hit-call score of the fitted dose curve at least 0.9, where 1 is the maximum). Particulars: HepG2 Attagene TRANS-FACTORIAL AR reporter transcription. As for the experimental part: ATG_TRANS is a cell-based, multiplexed-readout assay that uses HepG2, a human liver cell line, with measurements taken at 24 hours after chemical dosing in a 24-well plate.ATG_AR_TRANS is one of 30 assay component(s) measured or calculated from the ATG_TRANS assay. It is designed to make measurements of mRNA induction, a form of inducible reporter, as detected with fluorescence intensity signals by Reverse transcription polymerase chain reaction (RT-PCR) and Capillary electrophoresis technology.Data from the assay component ATG_AR_TRANS was analyzed into 1 assay endpoint. This assay endpoint, ATG_AR_TRANS, was analyzed in the positive analysis fitting direction relative to DMSO as the negative control and baseline of activity. Using a type of inducible reporter, measures of mRNA for gain-of-signal activity can be used to understand the reporter gene at the transcription factor-level as they relate to the gene AR. Furthermore, this assay endpoint can be referred to as a primary readout, because this assay has produced multiple assay endpoints where this one serves a reporter gene function. To generalize the intended target to other relatable targets, this assay endpoint is annotated to the nuclear receptor intended target family, where the subfamily is steroidal.
Human liver HepG2 cells are transiently transfected with multiple reporter transcription units (MRTUs) in 6-well plates using FuGene 6 reagent (Roche; 3 ml FuGene/1 mg DNA). The MRTU constructs are regulated by a cis-regulating element (promoter). […] A major difference between the CIS and TRANS system is that in CIS activities of endogenous TFs are measured, whereas the TRANS assay evaluates changes in activities of exogenous, chimeric NR-Gal4 proteins. […] At the end of 24 hour incubation, total RNA was isolated using TriZol reagent (Invitrogen). The isolated RNA is then reverse-transcribed using oligo(dT) primer and Mo-MLV reverse transcriptase (Invitrogen) with DNAse I (Ambion) treatment for 30 min. The one-tenth of the produced cDNA was amplified by PCR using Taq DNA polymerase (Invitrogen) and two reporter sequence-specific primers. The PCR products were fluorescently labeled by primer extension with 6-arboxyfluorescein (6-FAM) 5'-labeled reporter sequence-specific primer (2 min at 95 C, 20 s at 68 C and 10 min at 72 C) and these products were digested with 5U of HpaI (New England Biolabs) for 2h at 37 C. The fragments were purified using Qiaquick PCR columns (Qiagen), analyzed on an ABI 3130xL genetic analyzer (Applied Biosystems) with peak positions identified by using a set of X-rhodamine (ROX)-labeled MapMarker1000 molecular weight standards (BioVentures). The raw capillary electrophoresis data was processed using Attagraph software (Attagene).

Sequence of Estrogen receptor (Homo sapiens) (P03372 whole entry, looked up, the tested form may be a part): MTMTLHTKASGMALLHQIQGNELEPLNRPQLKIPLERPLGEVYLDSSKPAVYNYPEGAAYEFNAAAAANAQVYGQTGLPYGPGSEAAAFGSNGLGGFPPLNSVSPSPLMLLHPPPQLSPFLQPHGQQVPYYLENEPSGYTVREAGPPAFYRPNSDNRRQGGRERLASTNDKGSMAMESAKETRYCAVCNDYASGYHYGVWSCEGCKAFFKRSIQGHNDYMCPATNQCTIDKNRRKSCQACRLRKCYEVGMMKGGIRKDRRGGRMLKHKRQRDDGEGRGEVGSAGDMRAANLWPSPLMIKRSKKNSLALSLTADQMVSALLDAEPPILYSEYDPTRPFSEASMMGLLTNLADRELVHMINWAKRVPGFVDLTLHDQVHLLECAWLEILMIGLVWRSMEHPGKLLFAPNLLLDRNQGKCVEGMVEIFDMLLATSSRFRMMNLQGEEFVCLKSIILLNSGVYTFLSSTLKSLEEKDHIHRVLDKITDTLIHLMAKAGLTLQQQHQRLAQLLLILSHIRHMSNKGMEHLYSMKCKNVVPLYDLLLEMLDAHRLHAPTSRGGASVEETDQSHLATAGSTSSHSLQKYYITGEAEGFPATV
Sequence of Steroid hormone receptor ERR1 (Homo sapiens) (P11474 whole entry, looked up, the tested form may be a part): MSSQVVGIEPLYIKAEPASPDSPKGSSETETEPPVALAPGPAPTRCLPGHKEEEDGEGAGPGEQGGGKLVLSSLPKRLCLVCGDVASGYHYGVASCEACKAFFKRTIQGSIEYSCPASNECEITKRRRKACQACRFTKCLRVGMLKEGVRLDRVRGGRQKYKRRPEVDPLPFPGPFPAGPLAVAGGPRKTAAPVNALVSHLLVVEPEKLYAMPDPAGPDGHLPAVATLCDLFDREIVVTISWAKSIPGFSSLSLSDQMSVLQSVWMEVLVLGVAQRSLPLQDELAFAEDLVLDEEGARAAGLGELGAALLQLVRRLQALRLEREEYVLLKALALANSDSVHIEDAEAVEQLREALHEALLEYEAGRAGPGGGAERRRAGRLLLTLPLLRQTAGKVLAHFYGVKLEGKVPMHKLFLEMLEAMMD
Sequence of Nuclear receptor subfamily 1 group I member 3 (Homo sapiens) (Q14994 whole entry, looked up, the tested form may be a part): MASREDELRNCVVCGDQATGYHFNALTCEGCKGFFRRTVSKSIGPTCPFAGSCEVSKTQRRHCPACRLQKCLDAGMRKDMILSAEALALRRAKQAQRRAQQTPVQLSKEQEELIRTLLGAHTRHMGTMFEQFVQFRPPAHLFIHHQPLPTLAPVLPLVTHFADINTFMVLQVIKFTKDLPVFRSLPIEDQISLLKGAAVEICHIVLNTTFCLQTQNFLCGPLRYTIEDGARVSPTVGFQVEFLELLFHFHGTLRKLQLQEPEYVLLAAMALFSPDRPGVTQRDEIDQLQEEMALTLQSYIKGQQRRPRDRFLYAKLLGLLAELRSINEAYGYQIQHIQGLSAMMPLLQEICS
Sequence of X-box-binding protein 1 (Homo sapiens) (P17861 whole entry, looked up): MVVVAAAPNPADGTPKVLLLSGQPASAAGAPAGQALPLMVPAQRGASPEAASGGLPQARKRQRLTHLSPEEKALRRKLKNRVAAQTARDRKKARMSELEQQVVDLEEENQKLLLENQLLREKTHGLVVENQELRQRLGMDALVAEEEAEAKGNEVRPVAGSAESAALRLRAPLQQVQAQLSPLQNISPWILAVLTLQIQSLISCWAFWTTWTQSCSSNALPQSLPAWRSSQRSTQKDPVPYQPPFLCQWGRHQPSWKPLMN
Sequence of Androgen receptor (Homo sapiens) (P10275 whole entry, looked up): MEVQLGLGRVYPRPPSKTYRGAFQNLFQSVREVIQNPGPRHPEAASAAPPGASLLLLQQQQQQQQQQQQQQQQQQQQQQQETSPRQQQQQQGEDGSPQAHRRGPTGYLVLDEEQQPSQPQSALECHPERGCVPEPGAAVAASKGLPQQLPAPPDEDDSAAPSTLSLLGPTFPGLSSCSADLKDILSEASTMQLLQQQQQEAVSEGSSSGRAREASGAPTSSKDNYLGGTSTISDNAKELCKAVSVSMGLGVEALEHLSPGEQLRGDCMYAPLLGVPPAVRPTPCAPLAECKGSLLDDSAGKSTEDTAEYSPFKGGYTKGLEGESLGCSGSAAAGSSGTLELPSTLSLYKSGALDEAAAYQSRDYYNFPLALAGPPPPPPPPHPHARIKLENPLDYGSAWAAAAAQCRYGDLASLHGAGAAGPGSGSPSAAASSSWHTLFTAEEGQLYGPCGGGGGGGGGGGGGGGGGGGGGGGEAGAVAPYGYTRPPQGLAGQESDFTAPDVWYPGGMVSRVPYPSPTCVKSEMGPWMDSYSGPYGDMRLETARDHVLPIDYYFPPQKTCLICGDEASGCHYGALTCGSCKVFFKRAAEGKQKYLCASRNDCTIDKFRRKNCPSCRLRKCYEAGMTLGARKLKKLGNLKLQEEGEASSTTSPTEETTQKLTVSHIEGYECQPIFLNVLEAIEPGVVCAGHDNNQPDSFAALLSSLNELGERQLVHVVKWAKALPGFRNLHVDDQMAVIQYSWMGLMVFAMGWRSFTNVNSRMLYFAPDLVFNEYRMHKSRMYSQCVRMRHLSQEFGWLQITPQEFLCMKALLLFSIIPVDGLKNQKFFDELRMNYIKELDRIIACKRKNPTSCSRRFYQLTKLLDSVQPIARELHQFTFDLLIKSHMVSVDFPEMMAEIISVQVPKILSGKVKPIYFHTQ

Broadly, the AC50 is the concentration at which the activity in the assay is half-maximal. Turning to `O=S1OCC2C(CO1)C1(Cl)C(Cl)=C(Cl)C2(Cl)C1(Cl)Cl` (stereo not drawn), the outcome in experiment [1], in experiment [2], in experiment [3], in experiment [4], in [6] and in experiment [7] was inactive. In addition, in experiment [5], the half-maximal activity concentration (AC50) is 2.04 µM (active).

Regarding `CCN(CC)C(=O)SCc1ccc(Cl)cc1`, the outcome in experiment [1], in [2], in [3], in experiment [8], in experiment [6] and in [7] was inactive. Also, the AC50 in [5] was 32.4 µM (active).

Take `CCCN(CCOc1c(Cl)cc(Cl)cc1Cl)C(=O)n1ccnc1`: the compound was called inactive in [1], in [2], in [3], in experiment [4], in experiment [8] and in [6]. The compound was called inactive in experiment [7]. In addition, in [6], the AC50 was 19.5 µM (active).

As for `[2H]C1([2H])[n+]2ccccc2-c2cccc[n+]2C1([2H])[2H]`, the call in [1], in [2], in experiment [3], in experiment [6] and in experiment [7] was inactive.

For `CCC(C)(C)C(=O)OC1=C(c2ccc(Cl)cc2Cl)C(=O)OC12CCCCC2`, the call in [1], in experiment [2], in experiment [3], in experiment [8], in experiment [6] and in [7] was inactive.

As to `COP(=S)(OC)Oc1ccc([N+](=O)[O-])cc1`, the result in experiment [1], in experiment [2], in [3], in experiment [4], in experiment [5] and in experiment [6] was inactive. For the same compound, in experiment [7], the result was inactive.

As to `Cc1[nH]c(=O)n(C(C)(C)C)c(=O)c1Cl`, the call in experiment [1], in [2], in [4], in experiment [5], in experiment [9] and in experiment [7] was inactive. The AC50 in experiment [3] is 28.7 µM (active); in [6] it was 27.4 µM (active).

Take `O=[N+]([O-])c1c(Cl)c(Cl)c(Cl)c(Cl)c1Cl`: the figures for the AC50 in experiment [1] and in experiment [5] were 29 µM (active) and 50 µM (active), respectively. The outcome in experiment [2], in experiment [3], in [4], in experiment [6] and in [7] was inactive.

Consider `CCOC1Oc2ccc(OS(C)(=O)=O)cc2C1(C)C` (stereo not drawn), for which the result in [1], in [2], in experiment [3], in experiment [4], in experiment [6] and in [9] was inactive. Moreover, the compound was called inactive in experiment [7]. The AC50 in [5] was 25.4 µM (active).

Consider `CCc1ccc(C(=O)NN(C(=O)c2cc(C)cc(C)c2)C(C)(C)C)cc1`, for which the compound was classed as inactive in experiment [1], in experiment [2], in experiment [3], in experiment [5], in experiment [8] and in experiment [6].

Consider `CCS(=O)(=O)c1cccnc1S(=O)(=O)NC(=O)Nc1nc(OC)cc(OC)n1`, for which the compound was classed as inactive in experiment [1], in experiment [2], in experiment [3], in experiment [4], in experiment [8] and in experiment [6].

As for `CCC(C)Nc1c([N+](=O)[O-])cc(C(C)(C)C)cc1[N+](=O)[O-]` (stereo not drawn), the call in experiment [1], in [2], in experiment [3], in experiment [6] and in experiment [7] was inactive. Also, the AC50 in [5] is 12.4 µM (active).

With `O=C(O)COc1ccc(Cl)cc1Cl`, the call in experiment [1], in experiment [2], in experiment [3], in experiment [6] and in experiment [7] was inactive.

`N#Cc1c(Cl)c(Cl)c(Cl)c(C#N)c1Cl`: the compound was classed as inactive in experiment [1], in experiment [2], in experiment [3], in [4], in experiment [5] and in [6]. The compound was called inactive in experiment [7].
